An excerpt weighted towards active compounds, which were near 10% of everything screened.
Pf growth 96h – inhibits malaria parasite growth, 96 h. P. falciparum luciferase reporter growth, 96 h. Potency, µM (top dose mostly 28.7 µM), hits mostly inhibitors. hit rate 6.9% among 320,000. AID 504834; active = well fitted inhibition curve with a large enough effect; inconclusive = small, poorly fitted or top-dose-only effect, or another doubt; inactive = no such curve, though single readings can be large or run the other way
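Plates of compound plus infected erythrocytes (2% hematocrit, 0.05% parasitemia final) incubate 96 hours, 37 C, 5% CO2. Detection reagent added; reduced luminescence from the parasites' luciferase reporter flags inhibition.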
SARS PLP yeast – blocks SARS-CoV papain-like protease in a yeast assay; S. cerevisiae expressing SARS-CoV PLpro, growth rescue; Potency, µM (highest dose often 32.9 µM), actives largely listed as activators; hit rate 0.19% among 330,000; AID 485353; note: nearly all actives have a fitted effect of over 55% in size
Pf growth 48h – P. falciparum growth inhibition at 48 hours (one generation); P. falciparum luciferase growth in erythrocytes, 48 h; AID 504832; Potency, µM (series often up to 28.7 µM), usual class: inhibitors; hit rate 5.9% among 310,000; active = well fitted inhibition curve with a large enough effect; inconclusive = small, poorly fitted or top-dose-only effect, or another doubt; inactive = no such curve, though single readings can be large or run the other way
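Luminescence readout; reporter = integrated firefly luciferase in P. falciparum. RBC culture at 2% hematocrit, 0.1% parasitemia final, 37 C/5% CO2; decreased signal taken as growth inhibition.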
NS1 function inh – blocks influenza NS1 protein function; Potency, µM (highest dose often 46.1 µM); hit rate 0.4% among 270,000; AID 2326; note: actives are rising curves; nearly all actives have a fitted effect of over 50% in size
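Growth recovery, yeast-based: influenza A NS1 expressed in S. cerevisiae causes slow growth, and suppressors are detected by OD600. The parent strain without NS1 is used as positive control.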
Numbers stand for hits; - = inactive; ? = inconclusive; . = no result shown. Unless noted, calls come from the whole dose curve.

SMILES	Pf growth 96h	SARS PLP yeast	Pf growth 48h	NS1 function inh
O=[N+]([O-])c1ccc(CNCCc2ccccc2)cc1	13.1µM	-	-	-
COc1ccc(C2NC(c3ccc(OC)cc3)C(C)C(=O)C2C)cc1 (stereo not drawn)	-	-	?	-
CN(Cc1cc(Br)cc(Br)c1O)Cc1c(O)ccc2ccccc12	.	.	.	-
COc1ccc(C(CNC(=O)/C=C/c2c(Cl)nc3ccccn23)N(C)C)cc1 (stereo not drawn)	?	-	-	.
CCSC1=NC2(CCCCC2)Nc2sc3c(c21)CCCC3	2.6µM	-	.	-
COc1ccc(N2CCN(c3cc(C)nc4ccc(OC)cc34)CC2)cc1	?	-	13.1µM	-
O=C1CCN(CCc2ccccc2)CCN1[C@H](CSc1ccc(Br)cc1)c1ccccc1	-	-	-	-
O=[N+]([O-])c1cc(CN2CCCC2)ccc1Sc1ccc(Cl)cc1	-	-	?	-
COC(=O)C1=C(C)NC(C)=C(C(=O)OCC(C)C)C1c1ccccc1[N+](=O)[O-] (stereo not drawn)	2.39µM	.	7.57µM	.
O=C(Nc1nc2c(F)cc(F)cc2s1)c1ccc2c(c1)OCCO2	-	-	-	.
CC1Cc2ccccc2N1C(=S)NC(=O)c1ccco1 (stereo not drawn)	-	-	-	.
O=c1oc2c(O)cccc2cc1-c1nc2ccccc2[nH]1	-	-	-	-
COc1cc(NC(=O)C2=C(N3CCOCC3)/C(=C\c3ccc(N(C)C)cc3)CCC2)cc(OC)c1OC	?	-	15µM	-
CC1(CCc2ccc3c(c2)OCO3)NC(=O)c2ccccc2N1 (stereo not drawn)	-	-	-	-
CCOC(=O)c1c(NC(=O)COC(=O)c2ccc(Cl)nc2)sc(C(=O)N(C)C)c1C	-	-	?	.
N#Cc1c(NCCN)nc(-c2ccco2)c2c1CCCC2	?	-	.	-
O=C(Nc1ccccc1Cl)C1CC(=O)n2c(nc3ccccc32)N1 (stereo not drawn)	-	-	-	-
COc1ccc(OC)c(NC(=O)COC(=O)c2c3c(nc4ccccc24)CCCC3)c1	.	-	8.3µM	-
Cc1ccccc1NS(=O)(=O)c1nnc(NC(=O)c2ccccc2C)s1	-	-	-	-
CN1C(=O)N(CC(=O)Nc2cccc(S(=O)(=O)N(C)c3ccccc3)c2)C(=O)C12CCCCC2	?	-	14.7µM	.
O=S(=O)(c1cc(Cl)c(Cl)cc1Cl)N1CCN2CCCC2C1 (stereo not drawn)	-	-	-	-
CCCn1c(-c2cc(OC)c(OC)c(OC)c2)nc2c1c(=O)[nH]c(=O)n2Cc1ccccc1	?	-	9.3µM	-
COc1ccc(CCNC(=O)C/C(C)=N/NC(=O)C2CCCCC2)cc1OC	8.3µM	-	-	-
O=C(N1CCOCC1)N1CCN(Cc2ccccc2)CC1	1.7µM	-	-	-
Cc1ccccc1OCC(=O)N/N=C/c1cccc(Oc2ccc([N+](=O)[O-])cc2[N+](=O)[O-])c1	1.3µM	-	-	-
SMILES	Pf growth 96h	SARS PLP yeast	Pf growth 48h	NS1 function inh
Cc1ccc(-c2nnc(Nc3ccccc3)c3ccccc23)cc1S(=O)(=O)NCC1CCCO1 (stereo not drawn)	?	-	4.1µM	-
Cn1c(=S)c2[nH]c(SCCN3C(=O)c4ccccc4C3=O)nc2n(C)c1=O	.	.	.	-
O=C(NC(=S)NC1CCSC1=O)c1cccc([N+](=O)[O-])c1 (stereo not drawn)	?	-	-	-
COc1ccc(S(=O)(=O)N2CCCCCC2)cc1C(=O)N(C)Cc1ccc(OC)c(OC)c1OC	?	-	?	.
Cc1ccc(-n2c(C)cc(C(=S)N3CCOCC3)c2C)cc1C	10µM	-	?	-
Cc1c(C(=O)NC(c2ccccn2)C(F)(F)F)oc2c(F)cccc12 (stereo not drawn)	?	-	-	-
CCOC(=O)C(NC(C)=O)C(OC(C)=O)c1cccc(N(CCCl)CCCl)c1 (stereo not drawn)	10.4µM	-	?	-
Cc1ccn2c(NC3CCCCC3)c(-c3cccc(-c4cccc(Cl)c4)c3)nc2c1	10µM	-	8.3µM	.
COc1ccccc1N1CCN(C(=O)C(=O)c2cn(CC(=O)N3CCCCCC3)c3ccccc23)CC1	7.38µM	-	9.28µM	-
Cn1nc(C(F)(F)F)c(C(=O)Nc2ccc(F)cc2F)c1Sc1cccc(Cl)c1	?	-	?	-
COCC(C)n1c(C)cc(C(=O)CSc2ncccn2)c1C (stereo not drawn)	-	-	-	.
Nc1nc(SCC(=O)Nc2ccc([N+](=O)[O-])cc2)[nH]c(=O)c1NC(=O)c1ccc(Br)cc1	?	-	-	?
N#CCCn1cc(C(=O)Nc2ccc(F)cc2)c(-c2ccccc2)n1	-	-	-	-
CCOc1ccc(OCC)c(NC(=O)C2CCCN(S(=O)(=O)c3cnc[nH]3)C2)c1 (stereo not drawn)	4.7µM	-	.	-
COc1ccc(-c2[nH]ncc2CNC(C)Cc2ccsc2)c(F)c1 (stereo not drawn)	4.7µM	-	-	-
COc1ccc(NC(=O)COC(=O)c2c3c(nc4ccccc24)CCCC3)cc1Cl	.	-	12µM	-
CCN1CCN(C(=O)c2cn(CCOC)c(=O)c3c2c2ccccc2n3C)CC1	?	-	-	-
Cc1ccc(NC(=O)CCCc2ccccc2)c([N+](=O)[O-])c1	-	-	-	-
Cn1c(CCn2ccccc2=O)nc2cc(NC(=O)COc3ccccc3)ccc21	10µM	-	-	-
Cc1ccnc(SCC(=O)N2CCN(C(c3ccccc3)c3ccccc3)CC2)n1	15µM	-	.	-
COC(=O)CCC/C=C1/SCC(NC(=O)c2ccccc2)C1O (stereo not drawn)	?	.	-	-
O=C(c1ccc2c(c1)N(Cc1ccccc1)C(=O)CS2)N1CCOCC1	13µM	-	-	-
COCCCn1nnnc1SCC(=O)Nc1ccc2c(c1)OCCO2	13.1µM	-	-	-
O=C1CN(C(=O)CN2C(=O)NC(c3ccccc3)(c3ccccc3)C2=O)c2ccccc2N1	.	-	.	.
CC(C)[C@@H](CSc1ccccc1)N1CCN(Cc2ccccc2)CCC1=O	-	-	15µM	-
SMILES	Pf growth 96h	SARS PLP yeast	Pf growth 48h	NS1 function inh
CCOC(=O)C1(CCOc2ccccc2)CCN(Cc2cccc3c2OCO3)CC1	-	-	?	-
C=CCNc1oc(COc2ccc(C)cc2)nc1C#N	6.6µM	-	.	-
CC(C)=N/N=C1\NC(=O)C(C)S1 (stereo not drawn)	1.2µM	-	4.7µM	-
Cc1cc(C)c(S(=O)(=O)N(CC(=O)N2CCCC2)C2CCCCC2)c(C)c1	.	.	?	-
Cc1ccc(-c2nn3c(-c4ccco4)nnc3c3ccccc23)cc1S(=O)(=O)NCC1CCCO1 (stereo not drawn)	-	-	?	-
CCOC(=O)[C@@H]1[C@@H]2c3ccccc3-c3ccccc3[C@H]2C[C@H]1O	.	.	.	-
O=C(Nc1cc(S(=O)(=O)N2CCOCC2)ccc1N1CCOCC1)c1ccccc1Cl	.	-	.	.
Cc1cc(C)n(-c2ccc(NC(=O)C3CCCCN3C(=O)c3sccc3C)cc2)n1 (stereo not drawn)	15µM	-	-	-
Cc1c(-c2ccco2)[n+](=O)c2c(n1[O-])CCCCC2	-	-	.	-
O=C(c1ccccc1)c1ccccc1	-	-	-	.
CC(C(=O)Nc1ccccn1)(c1ccccc1)c1ccccc1	?	-	?	-
COc1ccc(N=C2SC(CC(=O)Nc3ccccc3)C(=O)N2CCc2ccccn2)cc1 (stereo not drawn)	14.7µM	-	?	-

Screens as filed in PubChem BioAssay.
